Reference: PubChem BioAssay (NCI)
About 83,000 compounds went through this panel and 20% of them were active in at least one assay; those are over-represented in the sample as a whole.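 Cells were grown in 96-well plates and exposed to the test compound at a single concentration for 48 hours; results are reported as percent growth, with values below 10 considered active.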 Activity calls are given as the source filed them.

System: HL-60(TB) leukemia
Assay: NCI-60 one-dose screen, 48 h (100 = growth as untreated, 0 = no growth, -100 = all killed)
Conditions: 10 µM unless noted

Row | Structure (SMILES) | growth
1 | O=S(=O)(NCCNc1nccc(-c2c(-c3cccc(O)c3)nc3occn23)n1)c1ccc(Br)cc1 | 18% (inactive)
2 | CC(C)(C)CC(C)(C)NCc1cc(C(C)(C)C)cc(CNC(C)(C)CC(C)(C)C)c1O | -33.8% (active)
3 | N=c1c(S(=O)(=O)c2ccccc2)cc2c(=O)n3ccccc3nc2n1CC1CCCO1 (centres undefined) | 109% (inactive)
4 | O=C1NC(=O)C(Cn2cnc3ccccc32)N1 (centres undefined) | 95.8% (inactive)
5 | COc1ccc(Cl)cc1NC(=O)c1cc2c(n1C)-c1nc(NC(=O)C(C)(C)C)sc1CC2 | 82.7% (inactive)
6 | CCN(CC)CCCC(C)Nc1c(-c2ccccc2)cnc2cc(Cl)ccc12 (centres undefined) | 56.3% (inactive)
7 | CCN1CCN(c2ccc(NC(=O)Nc3nc4ccc(-c5ccccc5OC)cc4s3)cc2)CC1 | -74.1% (active)
8 | COc1cc2c(cc1OC)-c1ccc3cc4c(cc3c1N(CCN(C)C)C2)OCO4 | -33.9% (active)
9 | COc1ccccc1C(OC(C)=O)OC(C)=O | 87% (inactive)
10 | O=C(COc1cccc(/C=C2\Cc3ccccc3C2=O)c1)c1ccc(Cl)cc1 | 94.2% (inactive)
11 | CNC(=S)NNC(=O)C1CC1 | 73.3% (inactive)
12 | Cc1[nH]n(-c2ccccc2)c(=O)c1C=NC(=S)C(N)=S | 102% (inactive)
13 | O=[N+]([O-])c1ccccc1Nc1ccc2ccccc2c1 | 93.5% (inactive)
14 | Cc1oc2nc[nH]c(=O)c2c1C(=O)/C=C/c1ccc(Br)cc1 | -4.98% (active)
15 | CCC1CCc2nc3sc(C(=O)Nc4ccccc4C)c(N)c3cc2C1 (centres undefined) | 2.97% (active)
16 | O=C1CCN2C(=O)Nc3ccccc3C2C1 (centres undefined) | 94.5% (inactive)
17 | Cn1c(=O)cc2c3c(c(NCCCO)ccc31)C(=O)c1ccccc1-2 | 50.8% (inactive)
18 | COc1nc(Nc2cccc(C(F)(F)F)c2)nc(OC)n1 | 92.7% (inactive)
19 | Clc1ccc2c(c1)C(c1c[nH]c3ccccc13)(c1c[nH]c3ccccc13)CCO2 | 82% (inactive)
20 | Cc1ccc(Nc2nc(N)nc(N)c2N=O)cc1Cl | 67.9% (inactive)

Row | Structure (SMILES) | growth
21 | O=C(/C=C/c1ccc[nH]1)c1ccc(-n2ccc(C(F)(F)F)n2)c(F)c1 | -11.3% (active)
22 | ICCC(c1ccccc1)(c1ccccc1)c1ccccc1 | 43.4% (inactive)
23 | CC(=O)OCC1OC(OC2C(COC(C)=O)OC(OCCC[S-])C(OC(C)=O)C2OC(C)=O)C(OC(C)=O)C(OC(C)=O)C1OC(C)=O.[Au+].c1ccc(CN2[CH-]N(Cc3ccccc3)C(c3ccccc3)=C2c2ccccc2)cc1 (centres undefined) | 13.6% (inactive)
24 | Cn1cc(-c2nc(-c3c[nH]c4ncc(F)cc34)cs2)c2cccnc21 | 103% (inactive)
25 | COc1ccc(/C=C/C(=O)c2cccc(B(O)O)c2)cc1O | 4.3% (active)
26 | COCCNc1ccc2c3c(cccc13)C(=O)N(CCN(C)C)C2=O | -17% (active)
27 | C=C1C(=O)O[C@H]2[C@H]1CC/C(COC(=O)/C=C\C(=O)O)=C\CC[C@@]1(C)O[C@@H]21 | 105% (inactive)
28 | O=C(/C=C1\C(=O)N(Cc2ccc([N+](=O)[O-])cc2)c2ccccc21)c1ccc(OCCN2CCCCC2)cc1 | -50.6% (active)
29 | CCOC(=O)n1ccn(C)c1=S | 101% (inactive)
30 | CN1CCN(Cc2ccc(NC(=O)c3cncc(C#Cc4cnc5cccnn45)c3)cc2C(F)(F)F)CC1 | -37.9% (active)
31 | Oc1ccc(CCl)c2cccnc12 | 81% (inactive)
32 | Cc1cn(-c2cc(C(=O)Nc3cccc(-n4ccc5c(NC(=O)c6ccccc6)nccc54)c3)cc(C(F)(F)F)c2)cn1 | 3.73% (active)
33 | C/C(=C\c1cnc(C)s1)[C@@H]1C[C@@H]2O[C@@H]2CCC[C@H](C)[C@H](O)[C@@H](C)C(=O)C(C)(C)[C@@H](O)CC(=O)O1 | 0.639% (active)
34 | Cc1n[nH]c2ccc(Br)cc2c1=O | 94.3% (inactive)
35 | CN=C(N)N/N=C(\C)c1ccc2c(c1)Cc1ccccc1-2 | -50.3% (active)
36 | NC(=O)NCCCC(N)C(=O)O (centres undefined) | 105% (inactive)
37 | CC[C@H](CC[C@@H](C)[C@H]1CC[C@H]2[C@@H]3CC[C@@H]4CC(=O)/C(=C\c5ccncc5)C[C@]4(C)[C@H]3CC[C@]12C)C(C)C | 83.1% (inactive)
38 | N#Cc1nc(-c2cccc(Br)c2)cc(-c2ccc(Nc3nc(N4CCCCC4)nc(N4CCCCC4)n3)cc2)c1N | -16.4% (active)
39 | O=C1c2ccccc2C(=O)c2c1c(C(=O)NCc1ccccc1)c1ccccn21 | 88.7% (inactive)
